Compound activity: PubChem, National Center for Advancing Translational Sciences (NCATS)
An excerpt weighted towards active compounds, which were near 7.8% of everything screened.
LASV entry inh – inhibitors of Lassa virus binding or cell entry | Lassa virus pseudotype entry inhibition, cell reporter | Potency, µM (top dose mostly 37.9 µM), for inactives: at the highest dose activity change, negative = inhibition, hits mostly inhibitors | actives 1.2% (n = 300,000) | AID 540256; calls by dose curve; tested in HEK293 cells; further: potency means the concentration at half of the fitted maximal effect; nearly all actives have a fitted effect of over 50% in size
HCV inh – inhibitors of hepatitis C virus infection; Potency, µM (titrated, usually from 41.8 µM), for the others: top-dose activity change, negative = inhibition, actives largely listed as inhibitors; AID 651820; Huh7.5.1 HCVcc-Cre infection, luciferase reporter, 44 h; actives 3.4% (n = 340,000); active means well fitted inhibition curve with a large enough effect; inconclusive means small, poorly fitted or top-dose-only effect, or another doubt; inactive means no such curve, though single readings can be large or run the other way; further: potency means the concentration at half of the fitted maximal effect
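Cells seeded at 1,000/well and cultured 4 h, then compounds added followed by HCVcc-Cre virus (~0.5 moi). After 44 h further culture, luciferase substrate was added, plates held 15 min at room temperature, and luminescence read for 15 sec.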
VACV mCherry inh – inhibitors of vaccinia virus infection (mCherry reporter signal) | Vaccinia virus mCherry reporter infection, fluorescence | Potency, µM (titrated, usually from 36.5 µM), inactives show at the top dose activity change, negative = inhibition, hits mostly inhibitors | actives 0.63% (n = 310,000) | AID 720579; calls by dose curve; tested in A549 cells; further: potency means the concentration at half of the fitted maximal effect; nearly all actives have a fitted effect of over 35% in size
HCMV inh – inhibitors of human cytomegalovirus. HFF cells, HCMV-luciferase reporter, 72 h; hits give low values. activity change, negative = inhibition, % at 57.5 µM. actives 4.5% (n = 410,000); in the data active means activity change below about -60%; inconclusive means no clear call, values can overlap the other calls; inactive means above about -39%
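After 16 h attachment at 37C, HFF cells received test compound and HCMV-luciferase (1 PFU/cell); reporter luminescence read 72 h later, data normalized against buffer-only and known inhibitor Salinomycin.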
MARV entry inh – blocks Marburg virus binding to or entry into cells. Marburg virus pseudotyped entry inhibition, cell reporter. Potency, µM (highest dose often 37.8 µM), for the others: at the highest dose activity change, negative = inhibition, actives largely listed as inhibitors. actives 1.8% (n = 300,000). AID 540276; calls by dose curve; tested in HEK293 cells; further: potency means the concentration at half of the fitted maximal effect
Vaccinia Venus – vaccinia inhibition (Venus reporter) | actives 0.46% (n = 330,000) | Potency, µM (doses to about 36.5 µM), for the others: at the top dose activity change, negative = inhibition, usual class: inhibitors | AID 720580 | Vaccinia virus Venus reporter expression, fluorescence; calls by dose curve; tested in A549 cells; further: potency means the concentration at half of the fitted maximal effect; nearly all actives have a fitted effect of over 30% in size
Active calls of the source: *; i = inactive; ? = inconclusive; . = not tested or not shown; ! = not confirmed by another sample; [ ] = dose if it differs, or a comment. On the % scale 0 is the no-effect control and ±100 the full control effect.

SMILES	LASV entry inh	HCV inh	VACV mCherry inh	HCMV inh	MARV entry inh	Vaccinia Venus
CCN1C(=O)[C@@H]2[C@@H](c3ccc(-c4ccc(Cl)c(Cl)c4)c(OC)c3)N3CCC[C@@]3(C(=O)OC)[C@@H]2C1=O	.	10µM*	-8.9%	100.2	.	?
CCOc1ccc(/C=C/c2nc(C#N)c(NCc3ccc(OC)cc3)o2)cc1	?	.	?	8.1	6.1%[46.1 µM]	?
COc1cccc(/C=N/NC(=O)Cn2nc(C)c([N+](=O)[O-])c2C)c1O	?	?	11.2µM*	18.0	?	?
O=S(=O)(Nc1ccc(N2CCCCC2)cc1)c1ccc(F)cc1	.	-20.6%	.	-61.1*	.	.
Cc1cccc(NC(=O)CSc2cccc3cccnc23)c1C	-7.9%[46.1 µM]	-8.6%	-7.6%	-6.9	16.0%[46.1 µM]	-21.0%
Oc1ccccc1C=NNC(=S)Nc1ccc(F)cc1	?	?	5.62µM*	-83.1*	?	?
O=[N+]([O-])c1cccc(/C=N/Nc2cc(Cl)nc(-c3ccccc3)n2)c1	10µM*	?	.	-14.2	-2.8%[46.1 µM]	-13.9%
Cc1nn(Cc2ccccc2)c2c1C(c1cccc(Cl)c1)C(C#N)=C(N)O2 (stereo not drawn)	-25.5%	?	.	-60.2*	?	-9.5%
CNC(=S)Nc1cccc2[nH]ncc12	-3.0%	9.9%	.	-4.5	-17.4%	.
CCC12C(=O)C(CC)(C(c3ccccc3)=C1c1ccccc1)[C@@H]1C(=O)N(c3ccccc3)C(=O)C12 (stereo partly drawn)	-1.9%	14.1µM*	-11.8%	-60.6*	?	-10.8%
COc1ccc(CN2C(=O)C(CC(C)C)Nc3ncnc(N4CCN(c5ccccn5)CC4)c32)cc1 (stereo not drawn)	.	0.3%	-15.8%	19.6	.	?
CCCN(CC(=O)Nc1ccccc1Br)CC(=O)Nc1ccc(F)c(F)c1F	-13.4%	?	-8.5%	-6.0	?	-19.2%
C=CCn1c(SCC(=O)Nc2ccc(F)cc2)nc2ccccc2c1=O	.	-19.7%	.	-23.0	.	.
C[C@@H]1COc2cccc(NC3CC3)c2S(=O)(=O)N1	.	.	.	0.0	.	.
CCC(C)(C)NC(=O)C(c1cccc(OC)c1OC)N(C(=O)CCC(=O)Nc1cc(C)on1)C(C)C (stereo not drawn)	3.9%	17.4%	-1.3%	-78.9*	15.9%[46.1 µM]	-12.4%
Cc1cnc(SCc2ccccn2)nc1C1CCCN(C(=O)c2cccc(-c3cccc(F)c3)c2)C1 (stereo not drawn)	.	.	10µM*	.	.	?
C=C1C(=O)[C@]23C[C@H]1CCC2[C@]1(C)CCC[C@@](C)(C(=O)O)C1C[C@@H]3O (stereo partly drawn)	.	.	6.31µM*	-102.3*	.	3.55µM*
Cc1ccc(S(=O)(=O)N2CCOCC2)cc1NC(=O)c1cc(-c2ccccn2)nc2ccccc12	.	?	11.2µM*	-69.8*	.	?
CCOC(=O)Nc1ccc2c3c(cccc13)-c1ccccc1-2	-2.6%	10µM*	-28.8%	-7.9	-14.6%	-18.2%
COc1ccc(OC)c(Nc2c3ccccc3nc3ccccc23)c1	?	?	?	-70.9*	6.31µM*	?
O=C1NCCc2cc3c(cc21)OCO3	4.6%	7.0%	-10.6%	5.4	5.4%	-11.8%
CC1CCCCN1CCCNC(=O)c1ccc2c(=O)n(CCc3ccccc3)c(=O)[nH]c2c1 (stereo not drawn)	?	3.98µM*	.	43.8	?	.
COc1ccccc1NC(=O)CSc1nc2ccccc2c(=O)n1C	.	-5.4%	.	?	.	.
CCOc1cc(CNC(=O)Cn2c(=O)c3cccn3c3ccc(F)cc32)cc(OCC)c1OCC	-2.7%[46.1 µM]	.	?	-25.4	.	?
COc1ccc(C2c3c(ncn(CCCN4CCOCC4)c3=N)Oc3ccc4ccccc4c32)cc1OC (stereo not drawn)	.	22.4µM*	.	-11.8	.	.
SMILES	LASV entry inh	HCV inh	VACV mCherry inh	HCMV inh	MARV entry inh	Vaccinia Venus
COc1ccc(N2CCN(C(CNS(=O)(=O)c3ccc(OC)c(C)c3)c3ccco3)CC2)cc1 (stereo not drawn)	5.62µM*	.	-15.5%	-28.0	.	-15.8%
CCc1cc(-c2n[nH]c(C)c2-c2nc3ccccc3n2C)c(O)cc1O	?	?	-28.3%	-71.4*	?	-26.0%
COc1ccc2nc(C)cc(SCC(=O)N/N=C/c3ccco3)c2c1	.	-26.6%	-22.2%	-26.0	8.91µM*	-21.0%
CCc1ccc(NC(=O)c2ccc3c(c2)CCN3S(C)(=O)=O)cc1	.	.	i	5.2	.	-28.2%
CCN(CC(=O)Nc1ccc(NC(C)=O)cc1)C(=O)/C=C/c1cn(-c2ccccc2)nc1-c1cccs1	?	?	-7.5%	-28.5	-17.1%	-27.8%
O=C(c1ccco1)N1CCN(C23CC4CC(CC(C4)C2)C3)CC1	22.3%[46.1 µM]	7.5%	i	38.6	?	-12.4%
Oc1ccc2c3c1OC1c4[nH]c5ccccc5c4C[C@@]4(O)C(C2)N(CC2CC2)CC[C@]314 (stereo partly drawn)	.	?	-7.8%	42.1	.	-22.1%
CCCN1CCN(C(=S)Nc2ccccc2C(F)(F)F)CC1	-19.1%	?	-29.4%	-82.9*	?	?
COc1ccc(CCC(=O)NCCc2csc(-c3ccc(C(F)(F)F)cc3)n2)cc1	-24.6%[46.1 µM]	.	-12.8%	-16.0	.	-16.7%
CCOc1ccc(NC(=O)CN(C)C(=O)CC2CCCC2)cc1OCC	.	-7.7%	.	16.4	.	.
COC(=O)[C@@H]1[C@@H](CO)[C@@H]2Cn3c(ccc(Br)c3=O)[C@H]1N2C(=O)Cc1ccccn1	.	.	.	3.8	.	.
C[C@@H]1CC2[C@@H]3CC[C@H]4CC(=O)CC[C@]4(C)C3=CC[C@]2(C)[C@@]1(O)C(=O)CO (stereo partly drawn)	-22.5%	?	-14.4%	-100.9*	-16.4%	-6.9%
O=S(=O)(Nc1ccc(N2CCCCC2)cc1)c1ccc(F)cc1F	0.6%	?	-24.7%	-60.5*	-5.6%	-20.7%
COCCCNc1nc(-c2ccncc2)nc2ccccc12	-19.9%	11.2µM*	-16.0%	13.9	?	-11.4%
CCCCC(=O)NC(=S)Nc1nnn(CCC)n1	-4.8%	-2.9%	?	-98.2*	9.4%[46.1 µM]	?
Cc1cnc(NC(=O)CSc2nnc3ncccn23)s1	.	10.1%	-4.4%	?	-27.4%[46.1 µM]	0.0%
COc1ccc(OC)c(C(c2nnnn2Cc2ccco2)N2CCN(C)CC2)c1 (stereo not drawn)	.	4.6%	.	-29.8	.	.
Cc1ccc(Cl)c(NC(=O)COC(=O)c2ccccc2C(=O)c2ccc(Cl)c([N+](=O)[O-])c2)c1Cl	13µM*	?	?	-101.6*	4.61µM*	?
COc1ccc(Cn2c(-c3ccc(OC)cc3)nc3ccccc32)cc1	3.0%	?	-6.9%	-4.9	17.5%	-0.2%
N[C@H](C(=O)O)[C@@H]1[C@@H](C(=O)O)C1(F)F	.	.	-6.6%	.	.	-8.3%
CCCN(CC(=O)Nc1cc(Cl)cc(Cl)c1)CC(=O)Nc1ccc(F)c(F)c1F	?	?	?	-87.3*	?	?
O=C(CCl)Nc1ccc(S(=O)(=O)NC2=NCCCCC2)cc1	?	?	14.1µM*	-36.9	?	?
Cc1ccc2c(CC(=O)Nc3c(C(=O)c4ccc(F)cc4)oc4ccccc34)coc2c1C	14.1%[46.1 µM]	.	i	-31.0	20.7%[46.1 µM]	-12.9%
